From PubChem BioAssay (Tox21)
Records with an inconclusive call do not appear. Active and inactive are the calls of the source. Unless noted, calls follow the shape of the full dose curve.

Key:
[1] = qHTS assay to identify small molecule antagonists of the vitamin D receptor (VDR) signaling pathway - cell viability counter screen (AID 743225; active = well fitted curve in the direction sought with a large enough effect in the repeat runs; an effect the other way counts as inactive or inconclusive; also: % is scaled to controls: 0 for no effect and ±100 for the full control effect; nearly all actives have a fitted effect of over 50% in size)
Outline: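 Parallel cytotoxicity test: VDR-UAS-bla HEK 293T, 3 nM (final) 1-alpha,25-dihydroxyvitamin D3 with test compound, 16 h, 37C. Endpoint is CellTiter-Glo luminescence in the same wells.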

[2] = qHTS assay to identify small molecule agonists of the NFkB signaling pathway (AID 1159509; active = well fitted curve in the direction sought with a large enough effect in the signal ratio in the repeat runs, not every such curve was filed as active; the % refers to the signal ratio; also: series mostly up to about 61 µM; % is scaled to controls: 0 for no effect and ±100 for the full control effect)
Outline: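 ME-180 NFkB-bla, 2,000 cells/well, overnight plating; cpd pinned in DMSO, 5 h 37 C; B/G FRET substrate 1.5 h RT; ex 405, em 460/530 nm.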

[3] = qHTS assay to identify small molecule agonists of the NFkB signaling pathway - cell viability counter screen (AID 1159515); also: series mostly up to about 61 µM; % is scaled to controls: 0 for no effect and ±100 for the full control effect; nearly all actives have a fitted effect of over 55% in size
Outline: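 Viability in NFkB-bla ME-180 cells was measured by CellTiter-Glo luminescence, 30 min room temperature, in wells already treated 5 hr with compounds and read for reporter FRET.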

[4] = qHTS assay to identify small molecule agonists of the endoplasmic reticulum stress response signaling pathway - cell viability counter screen (AID 1159517);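 also: HeLa cells carrying an ER stress response element beta-lactamase reporter; series mostly up to about 61 µM; % is scaled to controls: 0 for no effect and ±100 for the full control effect; nearly all actives have a fitted effect of over 50% in size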
Outline: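 HeLa cells carrying an ESRE-driven beta-lactamase reporter receive compound for 5 hr at 37 C. Cell viability is then gauged with CellTiter-Glo by luminescence, 30 min at room temperature.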

[5] = qHTS assay to identify small molecule antagonists of the retinoid-related orphan receptor gamma (ROR-gamma) signaling pathway - cell viability counter screen (AID 1159520; active = well fitted curve in the direction sought with a large enough effect in the repeat runs; an effect the other way counts as inactive or inconclusive; also: % is scaled to controls: 0 for no effect and ±100 for the full control effect; nearly all actives have a fitted effect of over 50% in size)
Outline: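 Cytotoxicity was read from cellular ATP (CellTiter-Glo luminescence) after 16 hr at 37 C with 1 uM doxycycline induction. The inducer was added 2 hr after compound transfer to Tet-on ROR gamma CHO cells.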

[6] = qHTS assay to identify small molecule agonists of the AP-1 signaling pathway - cell viability counter screen (AID 1159525); also: nearly all actives have a fitted effect of over 55% in size
Outline: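 Luminescent ATP readout (Cell Titer Glo, 30 min RT), normalised to DMSO and tetra n-octyl ammonium bromide controls. Cells were ME-180 AP-1-bla in 0.5% dialyzed FBS Opti-MEM, with a 5 h, 37 °C compound exposure.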

[7] = qHTS assay to identify small molecule agonists of the AP-1 signaling pathway (AID 1159526); also: % is scaled to controls: 0 for no effect and ±100 for the full control effect
[8] = target: Retinoic acid receptor RXR-alpha (Homo sapiens) (UniProt P19793); assay: qHTS assay to identify small molecule agonists of the RXR signaling pathway (AID 1159527); also: nearly all actives have a fitted effect of over 35% in size; also: potency is read from the fitted curve at half-maximal effect; as to activation: % is scaled to controls: 0 for no effect and ±100 for the full control effect
Outline: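 16 hr incubation of compound-treated RXR-alpha-UAS-bla HEK 293T cells (2% charcoal-stripped FBS, 37 C) preceded a 2 hr room-temperature LiveBLAzer FRET substrate step and blue/green fluorescence measurement.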

[9] = target: Nuclear receptor ROR-gamma (Homo sapiens) (UniProt P51449); assay: qHTS assay to identify small molecule antagonists of the retinoid-related orphan receptor gamma (ROR-gamma) signaling pathway (AID 1159521; active = well fitted curve in the direction sought with a large enough effect in the repeat runs; an effect the other way counts as inactive or inconclusive;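 also: CHO cells with doxycycline inducible ROR-gamma driving an RORE luciferase reporter; top concentration of the series differs between compounds; % is scaled to controls: 0 for no effect and ±100 for the full control effect; nearly all actives have a fitted effect of over 50% in size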)
Outline: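 Decreased RORE-driven luciferase luminescence indicates antagonism. Tet-on RORγ CHO cells received compound, then 1 uM final doxycycline 2 h later; signal read after 16 h incubation.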

[10] = qHTS assay to identify small molecule agonists of the endoplasmic reticulum stress response signaling pathway (AID 1159516; active = well fitted activation curve with a large enough effect in the signal ratio in the repeat runs, not every such curve was filed as active; the % refers to the signal ratio; also: % is scaled to controls: 0 for no effect and ±100 for the full control effect)
Outline: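 ER stress element reporter (bla) in HeLa. 1,500 cells/well, overnight attachment; 5 hr compound; 2 hr RT substrate; dual-emission fluorescence.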

Sequence of Retinoic acid receptor RXR-alpha (Homo sapiens) (P19793 whole entry, looked up): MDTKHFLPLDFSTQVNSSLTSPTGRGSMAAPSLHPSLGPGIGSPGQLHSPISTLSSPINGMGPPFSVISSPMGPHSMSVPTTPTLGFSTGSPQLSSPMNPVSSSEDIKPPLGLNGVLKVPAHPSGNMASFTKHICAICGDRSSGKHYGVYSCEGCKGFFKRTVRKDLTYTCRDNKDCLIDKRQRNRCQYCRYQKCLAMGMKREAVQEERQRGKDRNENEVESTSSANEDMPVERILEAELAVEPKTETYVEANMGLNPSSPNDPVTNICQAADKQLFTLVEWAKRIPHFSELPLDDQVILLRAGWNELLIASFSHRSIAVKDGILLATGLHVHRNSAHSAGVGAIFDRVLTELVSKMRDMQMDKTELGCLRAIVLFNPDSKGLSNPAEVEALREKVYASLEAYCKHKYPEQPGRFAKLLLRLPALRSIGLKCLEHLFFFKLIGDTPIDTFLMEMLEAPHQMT

CCCCCCCCCCCCC
inactive: outcome [1] | outcome [2] | outcome [3] | outcome [4] | outcome [5] | outcome [6] | outcome [7] | Potency [8]

CC(=O)OC(C)(C)Cc1ccccc1
inactive: outcome [2] | outcome [3] | outcome [4] | outcome [5] | outcome [9] | outcome [6] | outcome [7] | Potency [8]

CC1CCC(C(C)(C)S)C(=O)C1 (configuration not stated)
inactive: outcome [1] | outcome [2] | outcome [3] | outcome [4] | outcome [5] | outcome [9] | outcome [6] | outcome [7] | Potency [8]

CC(=O)N1CCN(c2ccc(O)cc2)CC1
inactive: outcome [1] | outcome [2] | outcome [3] | outcome [4] | outcome [9] | outcome [6] | outcome [7] | Potency [8]

Cc1c(C(C)C)c(=O)n(-c2ccccc2)n1C
inactive: outcome [3] | outcome [10] | outcome [4] | outcome [5] | outcome [9] | outcome [6] | outcome [7] | Potency [8]

COC(/C=C(\C)CCC=C(C)C)OC
inactive: outcome [1] | outcome [2] | outcome [3] | outcome [4] | outcome [5] | outcome [9] | outcome [6] | outcome [7] | Potency [8]

CN[C@@H]1[C@@H](O)[C@@H](O[C@@H]2[C@H](O)[C@H](O[C@H]3OC(CN)=CC[C@H]3N)[C@@H](N)C[C@H]2N)OCC1(C)O (some centres not stated)
inactive: outcome [1] | outcome [2] | outcome [3] | outcome [4] | outcome [5] | outcome [9] | outcome [7] | Potency [8]

CCS(=O)(=O)CCn1c([N+](=O)[O-])cnc1C
inactive: outcome [1] | outcome [2] | outcome [3] | outcome [4] | outcome [5] | outcome [9] | outcome [6] | outcome [7] | Potency [8]

Cc1ccc2c(c1)c1c3n2CCNC3CCC1 (configuration not stated)
inactive: outcome [2] | outcome [3] | outcome [4] | outcome [9] | outcome [6] | outcome [7] | Potency [8]

C1CCN2C[C@@H]3C[C@@H](CN4CCCC[C@@H]34)[C@H]2C1
inactive: outcome [1] | outcome [2] | outcome [3] | outcome [4] | outcome [5] | outcome [9] | outcome [6] | outcome [7] | Potency [8]

CCCCCCCCCCC
inactive: outcome [2] | outcome [3] | outcome [4] | outcome [5] | outcome [9] | outcome [6] | outcome [7]
active: Potency [8] 12.3 µM

C1=CCC(c2ccccc2)CC1 (configuration not stated)
inactive: outcome [1] | outcome [2] | outcome [3] | outcome [4] | outcome [9] | outcome [6] | outcome [7] | Potency [8]

C=CCOCC(O)CCl (configuration not stated)
inactive: outcome [2] | outcome [3] | outcome [4] | outcome [5] | outcome [9] | outcome [6] | outcome [7] | Potency [8]

CCCCC(CC)COC(=O)c1ccccc1 (configuration not stated)
inactive: outcome [2] | outcome [3] | outcome [4] | outcome [5] | outcome [9] | outcome [6] | outcome [7] | Potency [8]

NCCc1ccn[nH]1
inactive: outcome [1] | outcome [2] | outcome [3] | outcome [4] | outcome [5] | outcome [6] | outcome [7] | Potency [8]

CC(Cl)COP(=O)(OCC(C)Cl)OCC(C)Cl (configuration not stated)
inactive: outcome [2] | outcome [3] | outcome [4] | outcome [5] | outcome [6] | outcome [7] | Potency [8]

CC(C)COC(=O)COc1ccc(Cl)cc1Cl
inactive: outcome [1] | outcome [3] | outcome [10] | outcome [4] | outcome [9] | outcome [6] | outcome [7] | Potency [8]

CC(C)CCCC(C)CC=O (configuration not stated)
inactive: outcome [1] | outcome [3] | outcome [10] | outcome [4] | outcome [9] | outcome [7] | Potency [8]

NS(=O)(=O)c1ccc(Cl)c(S(N)(=O)=O)c1
inactive: outcome [1] | outcome [3] | outcome [4] | outcome [5] | outcome [9] | outcome [6] | outcome [7] | Potency [8]

C=CCCCCCCCCCCC
inactive: viability change, negative = cytotoxic [1] 5.49% [at 6.95 µM] | activity, negative = cytotoxic [3] -9.69% [at 6.95 µM] | activation [10] -5.43% [at 6.95 µM] | activity change, negative = cytotoxicity [4] -0.545% [at 6.95 µM] | activity, negative = cytotoxicity [5] 3.91% [at 8.39 µM] | viability change, negative = cytotoxic [6] 9.65% [at 6.97 µM] | activation [7] -2.43% [at 6.97 µM] | activation [8] 6.32% [at 6.98 µM]

O=C(CN1CCN(Cc2ccc3c(c2)OCO3)CC1)N1c2ccccc2Sc2ccccc21
inactive: outcome [1] | outcome [3] | outcome [10] | outcome [4] | outcome [5] | outcome [6] | outcome [7] | Potency [8]

Cc1nc2ccccc2c(=O)o1
inactive: outcome [1] | outcome [3] | outcome [10] | outcome [4] | outcome [5] | outcome [9] | outcome [7] | Potency [8]

O=CO
inactive: viability change, negative = cytotoxic [1] 3.57% [at 6.95 µM] | activity, negative = cytotoxic [3] -18.4% [at 6.95 µM] | activation [10] -2.58% [at 6.95 µM] | activity change, negative = cytotoxicity [4] -1.24% [at 6.95 µM] | activity, negative = cytotoxicity [5] 0.77% [at 8.39 µM] | activity change, negative = inhibition [9] 22.1% [at 8.39 µM] | viability change, negative = cytotoxic [6] 1.49% [at 6.97 µM] | activation [7] 1.24% [at 6.97 µM] | activation [8] 1.02% [at 6.98 µM]

CCCCCC1CCCC(=O)O1 (configuration not stated)
inactive: outcome [1] | outcome [3] | outcome [10] | outcome [4] | outcome [5] | outcome [9] | outcome [6] | outcome [7] | Potency [8]

C=C(C)C(=O)OC1CC(C)CC(C)(C)C1 (configuration not stated)
inactive: outcome [3] | outcome [10] | outcome [4] | outcome [5] | outcome [6] | outcome [7] | Potency [8]

Cc1nc(C)nc(N2C[C@@H](C)N(c3ccnc([C@@H](C)O)n3)[C@@H](C)C2)n1
inactive: outcome [3] | outcome [10] | outcome [4] | outcome [5] | outcome [9] | outcome [7] | Potency [8]

COc1ccc(OC)c(NC(=O)CC(C)=O)c1
inactive: outcome [1] | outcome [3] | outcome [10] | outcome [4] | outcome [9] | outcome [6] | outcome [7] | Potency [8]
